# Test results taken from publication PMC4336329 (PLoS ONE, 2015).
# Hit rate of the full screen: of about 310,000 compounds, about 2,200 (0.71%) showed an effect of 50% or more. Effects have a minus sign here. This excerpt belongs to a sample that is enriched for strong results.
# Target: human ether-à-go-go-related gene (hERG) potassium channel (human, UniProt Q12809)
# Experiment: primary screen, population patch clamp on CHO cells stably expressing hERG; higher = less effect of the substance
# Procedure: Briefly, Chinese hamster ovary (CHO) cells stably expressing the hERG channel were dislodged from tissue culture flasks and dispensed into PPC plates. […] During the recording, background leak currents were estimated by a 100 ms step to -80 mV from an initial holding potential of -70 mV and subtracted from the subsequent current measurement. The campaign was conducted in two phases using slight differences in recording protocol. In the first phase, the initial voltage pulse used a 100 ms step to -30 mV from a holding potential of -70 mV, a 2 s conditioning step to +25 mV, and a 2 s test step to -30 mV. During the second phase of the screen, the potential during the conditioning step was raised to +45 mV. In both phases of the campaign, a secondary voltage pulse was applied using the same parameters as the second phase initial pulse. The initial and secondary pulses were applied in the absence of compound, and upon application of 1 μM and 10 μM test concentrations. Small molecule effects on hERG current density were quantified by […].
# Sequence of human ether-à-go-go-related gene (hERG) potassium channel (Q12809 whole entry, looked up): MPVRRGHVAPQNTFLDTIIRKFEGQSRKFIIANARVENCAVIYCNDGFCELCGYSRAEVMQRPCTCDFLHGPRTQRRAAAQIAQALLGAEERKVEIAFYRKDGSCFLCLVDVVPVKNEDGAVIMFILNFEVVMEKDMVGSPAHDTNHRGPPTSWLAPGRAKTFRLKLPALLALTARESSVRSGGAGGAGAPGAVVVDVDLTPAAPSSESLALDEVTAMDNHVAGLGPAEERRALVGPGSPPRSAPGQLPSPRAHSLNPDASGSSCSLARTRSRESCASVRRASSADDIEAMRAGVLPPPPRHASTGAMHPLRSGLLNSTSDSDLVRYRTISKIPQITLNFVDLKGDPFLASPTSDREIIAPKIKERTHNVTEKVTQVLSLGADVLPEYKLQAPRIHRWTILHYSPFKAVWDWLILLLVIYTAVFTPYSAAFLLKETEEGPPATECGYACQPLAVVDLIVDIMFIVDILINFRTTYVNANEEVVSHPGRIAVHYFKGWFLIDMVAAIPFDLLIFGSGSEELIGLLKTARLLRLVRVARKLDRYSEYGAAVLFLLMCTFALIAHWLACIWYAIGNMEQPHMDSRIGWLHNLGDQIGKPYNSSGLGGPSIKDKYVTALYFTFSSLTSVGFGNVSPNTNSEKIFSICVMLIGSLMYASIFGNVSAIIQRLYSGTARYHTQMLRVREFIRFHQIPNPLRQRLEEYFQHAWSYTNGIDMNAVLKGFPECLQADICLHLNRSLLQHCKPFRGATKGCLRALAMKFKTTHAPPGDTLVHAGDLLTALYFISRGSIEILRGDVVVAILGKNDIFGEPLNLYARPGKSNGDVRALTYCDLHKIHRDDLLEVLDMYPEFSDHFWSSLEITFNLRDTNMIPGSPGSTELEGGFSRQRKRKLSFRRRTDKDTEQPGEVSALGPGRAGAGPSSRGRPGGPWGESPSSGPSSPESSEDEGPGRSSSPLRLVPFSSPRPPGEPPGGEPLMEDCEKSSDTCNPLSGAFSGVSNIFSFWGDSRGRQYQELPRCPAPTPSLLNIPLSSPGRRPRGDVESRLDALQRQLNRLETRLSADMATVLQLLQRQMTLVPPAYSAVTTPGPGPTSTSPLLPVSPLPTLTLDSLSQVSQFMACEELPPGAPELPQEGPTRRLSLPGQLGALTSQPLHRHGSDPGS
row,SMILES,"hERG current change (%, negative = inhibition) at 1uM"
1,Cc1ccccc1Cn1c(C)nc2ccccc21,10.4%
2,CC(=O)O.CN(C)Cc1cn(CCC(=O)O)c2ccccc12,10.9%
3,CCOC(=O)CCc1c(C)nc2cc(-c3ccc(F)cc3)[nH]n2c1=O,8.2%
4,CCc1ccc(NC(=O)c2nc(S(=O)(=O)Cc3ccccc3)ncc2Cl)cc1,20.7%
5,CN1C(CC(O)c2ccccc2)CCCC1CC(O)c1ccccc1.Cl (stereo not drawn),-46.3%
6,Cc1nn(-c2ccccc2)c(Cl)c1/C=N/O,4.67%
7,CCOC(=O)C1CCN(C/C=C/c2ccccc2[N+](=O)[O-])CC1,-57%
8,COc1ccc(CN2CCCC(CNC(=O)c3ccc(F)cc3)C2)c(F)c1 (stereo not drawn),-50.4%
9,Cl.OC(CN1C2=NCCN2c2ccccc21)c1ccccc1 (stereo not drawn),-5.32%
10,N=c1c2c(-c3ccccc3)c(-c3ccccc3)n(Cc3ccco3)c2ncn1Cc1ccccc1,-4.13%
11,COc1cccc(CC2(CO)CCCN(Cc3ccc(CN4CCCCC4)s3)C2)c1 (stereo not drawn),0.717%
12,O=C(NCc1ccc(C(=O)N2CCC3(CC2)OCCO3)cc1)c1ccc2c(c1)OCO2,5.42%
13,Cc1cc(C)n(CCCN2CCC(C(=O)Nc3cccc(-c4cccc(F)c4)c3)CC2)n1,-59.9%
14,CS(=O)(=O)Nc1ccc(C(=O)N2CCN(c3ccccc3F)CC2)cc1,-69.2%
15,Cc1cc2c(cc1S(=O)(=O)NC1CCCCC1C)OCC(=O)N2 (stereo not drawn),5.01%
16,Cc1nc(NC(=O)c2ccccc2[N+](=O)[O-])sc1C(=O)N(C)C,16.4%
17,COc1ccccc1N1CCc2c(C)nc3c(OC)cccc3c21,-23.1%
18,COC(=O)c1cc(S(=O)(=O)NCC2CCN(Cc3cccc(F)c3)CC2)c[nH]1,2.87%
19,CCNC(=S)N1CCN(Cc2ccccc2)CC1.O=C(O)C(=O)O,-7.37%
20,CCN(CC)CCCN1C(=O)CSC1c1ccc2c(c1)OCO2.Cl (stereo not drawn),-15.9%
21,O=S(=O)(c1ccccc1)N1CCN(Cc2ccc(Cl)cc2)CC1,-2.04%
22,CCCCCCCC[n+]1cccc2c3ccccc3ccc21.[I-],-92%
23,O=C(CSc1nc2ccccc2c(=O)[nH]1)N1CCN(c2ccccc2)CC1,12.9%

row,SMILES,"hERG current change (%, negative = inhibition) at 1uM"
1,COc1ccccc1-c1csc(NC(=O)c2ccc(N3C(=O)CCC3=O)cc2)n1,5.85%
2,Cc1ccc(-n2cccn2)c([C@@H]2C[C@H]3CN(C)C(=O)[C@]34CCCN24)c1,-15%
3,Br.COc1cccc(C(=O)CN2C3=NCCCN3c3ccccc32)c1,-61.2%
4,COc1ccc2nc(C)cc(N3CCN(c4ccccc4)CC3)c2c1,-29%
5,COc1ccc(O)c(C2(O)C(=O)c3ccccc3C2=O)c1,14.2%
6,O=C(COc1ccc(-n2cnnn2)cc1)NCCc1ccc(F)cc1,-5.74%
7,COC(=O)C1=C(N)Oc2cc(N(C)C)ccc2C1c1ccccc1OC (stereo not drawn),-84.1%
8,CCOc1cccc(C(=O)Nc2ccc3[nH]ncc3c2)c1,21.7%
9,CCOc1ccc(C(=O)N2CCCN(C(=O)c3ccc(OCC)cc3)CC2)cc1,-69.3%
10,CCN1CCN(c2ccc(S(=O)(=O)N3CCOCC3)cc2NC(=O)/C=C/c2ccc(C)cc2)CC1,-4.67%
11,Cc1ccc(C(=O)NCCNS(=O)(=O)c2ccccc2)cc1,-1.17%
12,Cc1ccc(CN2CCN(Cc3ccc(OCCO)cc3)CC2CCO)o1 (stereo not drawn),1.83%
13,Cc1cccn2c(CN3CCCC(c4ccccc4)C3)c(C(=O)N3CCOCC3)nc12 (stereo not drawn),-53.3%
14,O=C(O)C(=O)O.OC(COCc1ccc(Cl)cc1)CN1CC=C(c2ccccc2)CC1 (stereo not drawn),-84.2%
15,O=C(CN1CCC(n2nnc3cc(C(F)(F)F)ccc32)CC1)NCc1cccs1,-56.9%
16,CN(C)C(=O)CSc1nc2ccccc2n1Cc1ccccc1,4.73%
17,COc1ccc(-c2coc3c(CN4CCOCC4)c(O)ccc3c2=O)cc1,0.432%
18,COc1ccc(Nc2nc(N)nc(CN3CCN(c4ccc(F)cc4)CC3)n2)cc1,-19.3%
19,Cc1ccc(NC(=O)c2ccsc2)cc1NS(C)(=O)=O,15.1%
20,O=C(Nc1cccc(Cl)c1N1CCCC1)c1ccc([N+](=O)[O-])o1,9.79%
21,CCc1ccc(CN2CCC(n3nccc3NC(=O)c3ccccc3)CC2)o1,-6.11%
22,OCCC1CN(Cc2cccn2-c2ncccn2)CCN1CCc1ccccc1 (stereo not drawn),-44.6%
23,O=C(CSc1nnc(COc2ccc(Cl)cc2)o1)NC1CCCCC1,-2.69%

row,SMILES,"hERG current change (%, negative = inhibition) at 1uM"
1,CC(=O)Oc1ccc(-c2nc3c(C)cccc3c(=O)o2)cc1,11.9%
2,Cc1cc(C)c([C@@H]2C[C@H]3CN(C4CCCC4)C(=O)[C@]34CCCN24)c(-n2cccn2)c1,-71.7%
3,Cc1ccc(S(=O)(=O)N2CCOC23CCN(C(=O)C(=O)NCCC(C)C)CC3)cc1,4.48%
4,COc1ccccc1-n1cnc(N)c1C(C)=O,6.83%
5,O=C(CSc1nnc(-c2cccnc2)n1-c1ccc(F)cc1)NCc1ccc2c(c1)OCO2,-54.5%
6,CCC(C)(C(=O)NC1CCCCC1)N(CC1CCCO1)C(=O)CNC(=O)c1ccccc1 (stereo not drawn),9.5%
7,CCOC(=O)Nc1c(C(=O)OC)[nH]c2cc(OC)ccc12,-3.1%
8,Cc1ccccc1CN1C2=NCCCN2c2ccccc21.Cl,-27.3%
9,O=c1[nH]c2ccccc2n1C1CCN(CCCC(c2ccc(F)cc2)c2ccc(F)cc2)CC1,-76.5%
10,COc1cccc(NC(=O)CN2C(=O)COc3ccc(Cl)cc32)c1,8.19%
11,COc1cccc2c1OCC(CN1CCN(Cc3ccccc3)C(CCO)C1)=C2 (stereo not drawn),-4.17%
12,O=C(Nc1nc2ccccc2n1CCN1CCCCC1)c1ccco1,-37.4%
13,CN(CC(=O)Nc1ccc(Cl)c(C(F)(F)F)c1)C(=O)c1cn2ccccc2n1,5.27%
14,O=C(C1CCCCC1)N1CCN(c2ccnc3cc(Cl)ccc23)CC1,-27.1%
15,Cc1cccc(NC(=O)CCN2CCN(C)CC2)c1.Cl,14.1%
16,CSc1cccc(CN2CCC(CO)(Cc3cccc(C(F)(F)F)c3)CC2)c1,-35.9%
17,COc1cccc(/C=C/c2nc3c(cnn3-c3ccccc3)c(=O)[nH]2)c1,9.85%
18,Cc1ccc(-c2nnc3ccc(SCC(=O)NCc4ccco4)nn23)cc1,4.96%
19,CC(=O)Nc1ccc(NC(=O)C(C)OC(=O)CNC(=O)c2cccs2)cc1 (stereo not drawn),12.5%
20,Cc1nnsc1C(=O)N1CCCC(N2CCN(c3ccc(F)cc3)CC2)C1 (stereo not drawn),12.3%
21,CCCN=C(C)c1c(-c2ccccc2)[nH]n(-c2nc3ccccc3s2)c1=O,7.75%
22,COc1ccccc1N1CCN(CCCCOc2ccc(F)cc2)CC1.Cl,-71.5%
23,O=c1c2cc(NC(=S)NCCN3CCCCCC3)ccc2nc2n1CCCCC2,7.57%

row,SMILES,"hERG current change (%, negative = inhibition) at 1uM"
1,O=c1c2ccccc2[nH]c(=S)n1CCCN1CCC(Cc2ccccc2)CC1,-52%
2,CCOC(=O)c1sc(=S)n(-c2cc(OC)ccc2OC)c1N,6.58%
3,CC(C)c1ccc(OCC(O)CN2CCN(c3ccccn3)CC2)cc1.Cl (stereo not drawn),-27.7%
4,Cc1ccc(-n2ncc3c2CCCC3NC(=O)c2ccoc2)cc1C (stereo not drawn),-78.5%
5,Cn1c(-[n+]2c(-c3ccccc3)cc(-c3ccccc3)cc2-c2ccccc2)nc2c([N+](=O)[O-])cccc21.[I-],-6.1%
6,CC(=O)NCCC(=O)Nc1sc2c(c1-c1nc3ccccc3[nH]1)CCCC2,7.25%
7,Cc1cc(C)c2cc(CN(Cc3ccc4c(c3)OCO4)Cc3nnnn3Cc3ccco3)c(=O)[nH]c2c1,10.8%
8,CCC(=O)N1CCN(CCN=CC2=C(O)CC(c3cccs3)CC2=O)CC1 (stereo not drawn),9.17%
9,CCCNC(=O)COc1coc(CN2CCN(Cc3ccccc3)CC2)cc1=O,15.2%
10,CCc1ccccc1NC(=O)Nc1c(C)n(C)n(-c2ccccc2)c1=O,-14.2%
11,N#Cc1ccccc1NC(=O)C1SC(=Nc2ccccc2)C(C(=O)Nc2ccc(Cl)cc2)=C1N (stereo not drawn),6.56%
12,CSc1ccc(CN2CCCC(CNC(=O)c3ccc(F)cc3)C2)cc1 (stereo not drawn),-59%
13,CC1(C)CC(=O)C2=C(C1)NC(=S)C(C#N)C21CCCCC1 (stereo not drawn),10.1%
14,CSc1ccccc1C(=O)C1CCCN(C(=O)CCc2cccnc2)C1 (stereo not drawn),8.69%
15,COc1ccc(/C=N\NC(=O)c2cc(O)c(O)c(O)c2)cc1CN1CCN(c2ccc(F)cc2)CC1,10.4%
16,CC(=O)c1ccc(N2CCN(C(=O)COc3ccccc3F)CC2)c(F)c1,-11.1%
17,CCCCCOc1ccc(C(C)(O)C(CN2CCOCC2)c2ccccc2)cc1 (stereo not drawn),-3.26%
18,C=CCS/C(N)=N\N=C\c1c(O)ccc2ccccc12,13.3%
19,CCN(C(=S)Nc1ccc(Oc2ccccc2)cc1)c1ccccc1,21.1%
20,Cc1ccc(C(OCC(O)CN2CCCCC2)c2ccccc2)cc1 (stereo not drawn),-68.6%
21,CCN(CC)CCCNC(=O)C(C)n1c2ccccc2c2nc(=O)cc(C)n21 (stereo not drawn),12.7%
